Measurements: the supplement of paper PMC6555819

Key:
Experiment in all cases: PBM binding z-score (relative to random genomic background probes); higher = stronger binding; sequences stand for … in GC…GCGATTGACAGCGTAGAATGAAGG
[1] = tested on: FXR:RXRa (NR concentration 270 nM, RXRa partner concentration 90 nM)
In short: (§1)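 Antibodies against each partner of ligand-free nuclear receptor dimers (one per run) detected binding on custom Agilent 4×180K protein-binding microarrays after 1 h incubation. The double-stranded probes had 34-nt variable regions carrying direct-repeat seeds, single-nucleotide variants, half-site ablations and random human genomic background sequences. Binding z-scores, from regression-normalized fluorescence, use the random background probes as reference.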

[2] = tested on: LXRa:RXRa (NR concentration 270 nM, RXRa partner concentration 90 nM)
In short: as §1

[3] = tested on: LXRa homodimer (NR concentration 270 nM)
In short: as §1

[4] = tested on: LXRb:RXRa (NR concentration 270 nM, RXRa partner concentration 90 nM)
In short: as §1

[5] = tested on: LXRb homodimer (NR concentration 270 nM)
In short: as §1

[6] = tested on: PPARa:RXRa (NR concentration 270 nM, RXRa partner concentration 90 nM)
In short: as §1

[7] = tested on: PPARg:RXRa (NR concentration 180 nM, RXRa partner concentration 90 nM)
In short: as §1

[8] = tested on: PPARg:RXRa 270nM:90nM, anti-RXR (NR concentration 270 nM, RXRa partner concentration 90 nM)
In short: as §1

[9] = tested on: PPARg:RXRa 30nM:10nM, anti-RXR (NR concentration 30 nM, RXRa partner concentration 10 nM)
In short: as §1

[10] = tested on: PPARg:RXRa 90nM:30nM, anti-RXR (NR concentration 90 nM, RXRa partner concentration 30 nM)
In short: as §1

[11] = tested on: PPARg:RXRa DBDmut IVT, anti-RXR (DBD mutation: RXRa K156A/R161A, NR concentration 270 nM, RXRa partner concentration 90 nM)
In short: as §1

[12] = tested on: PPARg:RXRa IVT, anti-PPARg (NR concentration 270 nM, RXRa partner concentration 90 nM)
In short: as §1

[13] = tested on: PPARg DBDmut:RXRa IVT, anti-PPARg (DBD mutation: PPARg1 K132A/R137A, NR concentration 270 nM, RXRa partner concentration 90 nM)
In short: as §1

[14] = tested on: PPARg DBDmut IVT, anti-PPARg (DBD mutation: PPARg1 K132A/R137A, NR concentration 270 nM)
In short: as §1

[15] = tested on: PPARg homodimer (NR concentration 180 nM)
In short: as §1

[16] = tested on: PXR:RXRa (NR concentration 270 nM, RXRa partner concentration 90 nM)
In short: as §1

[17] = tested on: PXR homodimer (NR concentration 270 nM)
In short: as §1

[18] = tested on: RARa:RXR (NR concentration 270 nM, RXRa partner concentration 90 nM)
In short: as §1

[19] = tested on: RARa homodimer (NR concentration 270 nM)
In short: as §1

[20] = tested on: RARb:RXRa (NR concentration 270 nM, RXRa partner concentration 90 nM)
In short: as §1

Sequence | PBM binding z-score [1] | PBM binding z-score [2] | PBM binding z-score [3] | PBM binding z-score [4] | PBM binding z-score [5] | PBM binding z-score [6] | PBM binding z-score [7] | PBM binding z-score [8] | PBM binding z-score [9] | PBM binding z-score [10] | PBM binding z-score [11] | PBM binding z-score [12] | PBM binding z-score [13] | PBM binding z-score [14] | PBM binding z-score [15] | PBM binding z-score [16] | PBM binding z-score [17] | PBM binding z-score [18] | PBM binding z-score [19] | PBM binding z-score [20]
ATATGTAGGTTATCTGGTCATTCAGTTTGCGCAT | 1.2 | 1.28 | 1.15 | 1.21 | 0.901 | 3.58 | 5.56 | 4.79 | 2.32 | 4.3 | 7.43 | 7.03 | 4.79 | 3.41 | 2.41 | 1.26 | 1.14 | 0.738 | 1.75 | 1.42
CCTACTGGGCCAAGGTCATTCATCAGTCAAAGCA | 3.63 | 3.65 | 1.71 | 3.07 | 0.00532 | 4.07 | 3.93 | 4.44 | 1.62 | 3.51 | 4 | 4.59 | -0.258 | -0.0447 | 2.02 | 3.93 | 1.66 | 3.84 | 0.345 | 3.34
CGTCCAAGGTCAATGCTAGGTCAGTGCAAGCATT | 6.7 | 5.58 | 2.83 | 4.07 | 0.975 | 4.94 | 3.6 | 4.26 | 0.996 | 3.23 | 3.46 | 3.77 | -0.816 | -0.276 | 4.69 | 4.69 | 1.57 | 5.52 | 1.48 | 5.25
ACAGACAGGTAAGTGAAGGTAACTCAGCTGGACG | 0.106 | 0.0707 | -0.103 | -0.313 | -0.579 | -0.355 | 0.687 | -0.165 | -0.141 | -0.389 | -0.107 | 0.305 | 0.744 | -0.0686 | -0.111 | -0.306 | 0.283 | -0.575 | 0.213 | 0.109
TTTGCTAGGTCAGTTGGTCAGCTAACGAGCTGCC | 1.15 | 1.41 | 0.52 | 0.404 | 0.521 | 1.54 | 1.1 | 1.77 | -0.172 | 1.34 | 3.23 | 3.87 | -0.438 | -0.0692 | 0.648 | 0.0416 | -0.599 | 0.42 | -0.935 | 3.31
ACTTACGGGTCAACCAGGTTATAGCACGCGTATA | 7.15 | 5.03 | 0.836 | 4.26 | 0.9 | 5.69 | 6 | 5.69 | 3.07 | 4.26 | 3.23 | 4.21 | 2.29 | 2.39 | 4.29 | 4.77 | 1.62 | 5.34 | 1.57 | 4.17
TTACCAAGGTGAAAGGTCGTTAATGCACGCCTTG | 3.24 | 2.77 | 0.376 | 2.71 | -0.461 | 5.24 | 8.59 | 7.35 | 6.74 | 7.85 | 2.25 | 4.95 | -0.238 | 0.567 | 1.27 | 3.35 | 0.236 | 4.98 | 0.00553 | 2.78
GAGACTGGGGCATCAGCAGGTTACCATAACTTAA | 0.0727 | 0.0866 | -0.0013 | 1.28 | 0.0718 | 1.73 | 1.71 | 1.63 | 0.0526 | 0.657 | 4.76 | 4.68 | 0.663 | 0.792 | 0.579 | 0.391 | 0.295 | 0.706 | -0.0469 | 1.09
ATAAGTAGGTTACATCCGGGTCATTCAGGCTATG | 2.43 | 4.37 | 1.57 | 2.84 | 1.24 | 4.53 | 6.68 | 5.15 | 3.19 | 4.37 | 7.68 | 7.66 | 4.25 | 3.55 | 2.34 | 3.51 | 2.42 | 3.58 | 1.79 | 2.26
TCATATAGGTAATACAGGTGAAAGTAGGCATCTA | 0.885 | 1.45 | 0.55 | 1.22 | 0.295 | 2.15 | 2.26 | 2.62 | 3.8 | 3.24 | 3.97 | 3.61 | 1.94 | 1.73 | 1.39 | 0.952 | 0.772 | 1.07 | 1.69 | 0.613
CCTTACGGATCACTGACAGGTTATAGCATTTGGA | 0.345 | 0.818 | 0.768 | 0.559 | 0.661 | 0.447 | 0.638 | 0.275 | 0.461 | 0.192 | 0.71 | -0.0645 | 0.405 | 0.544 | 0.811 | 0.356 | 0.678 | 0.397 | 1.14 | 0.471
AGTCAAAGTTCACTAGGTAGCGTAAGATTCAGCT | 5.23 | 5.4 | 3.04 | 2.9 | 0.743 | 4.13 | 6.27 | 6.17 | 2.76 | 5.22 | 1.37 | 3.4 | 0.246 | 0.621 | 2.62 | 4.12 | 2.83 | 3.01 | 1.33 | 4.68
CCGAGTGGGGCAAGGTTACCATAACGCACAGCCA | 0.236 | 0.965 | -0.227 | 0.664 | -0.711 | 1.78 | 2.73 | 2.77 | 0.815 | 2.3 | 1.75 | 3.14 | -0.586 | -0.492 | 0.921 | 0.439 | 0.123 | 1.16 | -0.144 | 1.4
TCATATAGGTAAATGCTAGGTGAACGTCCGATCT | 0.421 | 0.682 | 0.358 | 0.608 | -0.229 | 1.36 | 1.09 | 2.06 | 3.51 | 2.65 | 4.03 | 2.94 | 0.935 | 1.01 | 0.675 | 0.493 | 0.0506 | 0.769 | 0.634 | 0.536
CCGACTGGGGCAGAAACGTTACCATACCATCCGG | -0.564 | -0.949 | -0.452 | -0.779 | -0.864 | -1 | 0.724 | -0.373 | -0.314 | -0.369 | 1.22 | 0.558 | -0.521 | -0.904 | -0.18 | -0.851 | -0.758 | -0.735 | 0.0145 | -0.053
